Only some compounds are listed: those with a hit (about 1.3% of all), similar ones and a draw of the others.
LRH-1 inv ag: inverse agonists of human LRH-1 (NR5A2); HEK293T StAR-luciferase reporter, LRH-1 transfected, 24 h; inhibition, % at 3.6 µM; 0.13% of 360,000 active; AID 602396;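 active = inhibition above the mean inhibition of all tested compounds plus 3 SD, cut at about 73% in these data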;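 note: 0% = DMSO wells and 100% = reporter-only cells lacking LRH-1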
Gli-Sufu antag: Gli-Sufu pathway antagonism; Sufu-KO-LIGHT fibroblasts, Gli luciferase reporter luminescence; inhibition, % at 5 µM; 0.74% of 340,000 active; AID 588413;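 active = inhibition above about 55%, limit read from the data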;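 note: 0% = DMSO-treated cells and 100% = wells with medium but no cells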
NCOA1 inh: inhibitors of human steroid receptor coactivator 1 (SRC1). HEK293 GAL4-SRC1 luciferase reporter, luminescence. AID 588354. Q15788. 0.12% of 360,000 active. inhibition, % at 3.6 µM;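 active = inhibition above the campaign mean plus 3 SD, with each screening campaign given its own cutoff, cut at about 60% in these data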;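 note: 0% = DMSO treated cells and 100% = gossypol at 36 µM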
NCOA3 inh: human NCOA3 inhibition; Q9Y6Q9; HEK293 GAL4-SRC3 luciferase reporter, luminescence; inhibition, % at 3.6 µM; 0.17% of 360,000 active; AID 588352;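 active = inhibition above a per-campaign cutoff, the mean of all compounds plus 3 SD, cut at about 60% in these data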;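 note: 0% = DMSO-treated cells and 100% = gossypol-treated cells at 36 µM; higher means less SRC3-driven luciferase light from the GAL4 reporter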
COUP-TFII inh: inhibitors of human COUP-TFII (NR2F2); AID 686940; HEK293T NGFI-A luciferase reporter, luminescence; inhibition, % at 8.6 µM; P24468; 0.7% of 370,000 active;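 active = inhibition above a per-plate cutoff, mean inhibition of test wells between control levels plus 3 SD, cut at about 38% in these data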;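 note: cells cotransfected with COUP-TFII expression vector driving the NGFI-A reporter; 0% = median of COUP-TF2 test wells and 100% = reporter-only cells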
SRC2 inh: inhibits human steroid receptor coactivator 2; Q15596; HEK293 GAL4-SRC2 luciferase reporter, luminescence; inhibition, % at 9 µM; 0.17% of 370,000 active; AID 651957;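 active = inhibition above the mean inhibition of all tested compounds plus 3 SD, set per campaign, cut at about 52% in these data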;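 note: 0% = DMSO treated cells and 100% = cells given Gossypol at 36 µM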
Target sequence (Q15596 whole entry, looked up, the tested form may be a part): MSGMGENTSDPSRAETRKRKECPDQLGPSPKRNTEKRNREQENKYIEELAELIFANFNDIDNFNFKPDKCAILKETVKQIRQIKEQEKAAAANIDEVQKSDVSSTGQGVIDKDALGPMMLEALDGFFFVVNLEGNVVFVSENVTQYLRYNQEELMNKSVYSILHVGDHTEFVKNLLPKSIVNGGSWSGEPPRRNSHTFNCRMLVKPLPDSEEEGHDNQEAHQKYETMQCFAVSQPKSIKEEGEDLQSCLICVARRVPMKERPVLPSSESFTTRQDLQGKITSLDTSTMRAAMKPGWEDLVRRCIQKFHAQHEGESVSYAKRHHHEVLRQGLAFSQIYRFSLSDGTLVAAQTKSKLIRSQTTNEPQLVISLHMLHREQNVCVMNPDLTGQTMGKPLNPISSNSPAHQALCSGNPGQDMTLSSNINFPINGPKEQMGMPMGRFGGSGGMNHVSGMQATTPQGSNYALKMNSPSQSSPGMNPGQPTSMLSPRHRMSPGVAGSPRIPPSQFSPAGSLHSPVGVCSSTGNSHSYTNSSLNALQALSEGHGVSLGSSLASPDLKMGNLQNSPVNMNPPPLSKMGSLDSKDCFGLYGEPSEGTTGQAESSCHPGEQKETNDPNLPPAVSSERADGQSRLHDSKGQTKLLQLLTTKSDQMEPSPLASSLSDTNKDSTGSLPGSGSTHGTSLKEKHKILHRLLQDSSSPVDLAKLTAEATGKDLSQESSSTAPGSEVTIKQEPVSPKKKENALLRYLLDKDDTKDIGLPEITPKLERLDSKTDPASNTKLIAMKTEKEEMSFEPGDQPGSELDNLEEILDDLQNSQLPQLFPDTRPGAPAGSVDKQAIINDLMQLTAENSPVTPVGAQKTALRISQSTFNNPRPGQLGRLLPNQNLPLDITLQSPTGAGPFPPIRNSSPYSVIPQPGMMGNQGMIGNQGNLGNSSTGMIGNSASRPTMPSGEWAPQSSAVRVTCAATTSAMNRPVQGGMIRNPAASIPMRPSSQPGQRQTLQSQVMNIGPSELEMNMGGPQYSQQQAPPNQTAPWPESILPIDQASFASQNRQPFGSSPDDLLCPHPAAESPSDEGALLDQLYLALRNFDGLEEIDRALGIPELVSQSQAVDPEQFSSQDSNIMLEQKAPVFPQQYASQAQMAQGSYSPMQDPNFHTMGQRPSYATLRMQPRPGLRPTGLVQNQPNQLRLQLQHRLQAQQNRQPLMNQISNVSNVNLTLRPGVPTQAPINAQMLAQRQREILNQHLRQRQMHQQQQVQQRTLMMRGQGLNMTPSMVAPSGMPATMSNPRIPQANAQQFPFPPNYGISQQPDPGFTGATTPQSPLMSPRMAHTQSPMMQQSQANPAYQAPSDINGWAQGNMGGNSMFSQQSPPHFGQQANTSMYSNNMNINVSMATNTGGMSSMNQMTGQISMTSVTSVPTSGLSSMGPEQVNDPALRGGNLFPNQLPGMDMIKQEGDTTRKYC
Gli-Sufu confirm: Gli-SUFU antagonism confirmation, single concentration. Sufu-KO-LIGHT cells, Gli luciferase reporter, luminescence. inhibition, % at 5 µM. AID 602428. shares compounds with Gli-Sufu antag. 40% of 2,500 active;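 active = mean inhibition at 5 µM reaching about 45%, limit read from the data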;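 note: plate controls were DMSO-treated cells for no effect and wells lacking cells for full effect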
SufuKO cytotox: cytotoxic in Gli-SUFU antagonist counter-screen; shares compounds with Gli-Sufu antag; Sufu-KO-LIGHT cells cytotoxicity, ATP luminescence; cytotoxicity, % at 5 µM; 32% of 2,500 active; AID 651994;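 active = mean cytotoxicity at 5 µM above about 25%, limit read from the data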;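 note: cells exposed to compound overnight for roughly 16 to 18 hours; plate controls were DMSO wells with cells for no effect and medium without cells for full effect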
Wnt3a cs: inhibits Wnt3a reporter, counter-screen for Gli-SUFU antagonists; shares compounds with Gli-Sufu antag; Wnt-LIGHT cells, Wnt3a-driven luciferase reporter, luminescence; inhibition, % at 6.25 µM; 20% of 2,500 active;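 active = mean inhibition above about 25%, limit read from the data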
Active calls of the source: *; . = not tested or not shown.

SMILES	LRH-1 inv ag	Gli-Sufu antag	NCOA1 inh	NCOA3 inh	COUP-TFII inh	SRC2 inh	Gli-Sufu confirm	SufuKO cytotox	Wnt3a cs
O=C(CCCCN1CCCCC1)c1ccccc1	-3.1	0.2	-3.5	19.6	14.5	-17.9	.	.	.
CCOC(=O)[C@@]12CCCC3=C1N(CCC3)C(=O)[C@H]2CC(=O)NCCCN1CCCC1=O	.	.	.	.	-1.8	-25.6	.	.	.
CN(C)[C@@H]1CCN(c2ccc3c(c2)O[C@H]2CCN(C2)S3(=O)=O)C1	.	.	.	.	-8.8	-6.9	.	.	.
Cc1c(OCC(=O)C(C)(C)C)ccc2c3c(c(=O)oc12)CCCC3	-25.1	62.3*	-9.5	-42.3	-18.9	7.8	27.4	6.5	-50.1
Cc1cccc(-c2nnc3n2N=C(c2ccccc2)CS3)c1	28.7	5.5	-9.8	13.0	13.7	9.6	.	.	.
O=C1C(=O)N(CCCn2ccnc2)C(c2ccc(Br)cc2)/C1=C(\O)c1ccc2c(c1)OCCO2 (stereo not drawn)	-13.4	-10.0	-24.4	12.1	-18.5	-12.3	.	.	.
COc1cc2c(cc1NC(=O)CSc1nnc(-c3ccccc3C)n1Cc1ccco1)oc1ccccc12	.	.	.	.	-11.0	-15.3	.	.	.
O=C(c1ccc(F)cc1)N1CCN(C2CCCCC2)CC1	3.2	57.7*	-47.0	-0.7	6.8	-33.4	24.2	16.4	-16.8
CCN(CC)S(=O)(=O)c1cccc(C(=O)N/N=C/c2cc(OC)c(O)c(OC)c2)c1	-7.7	6.0	-6.7	8.0	8.6	-35.9	.	.	.
COc1cccc(CNC(=O)C2CCN(c3nc(OC)nc(OC)n3)CC2)c1	.	.	.	.	0.2	15.7	.	.	.
O=c1c2ccccc2nc2n1C(CSCc1ccc(Cl)cc1Cl)CS2 (stereo not drawn)	-9.7	52.4	7.6	27.1	8.2	-13.7	44.2	33.1*	-7.4
C=C(C)Cn1c(CN(C)Cc2ccccc2)nc2c1c(=O)n(C)c(=O)n2C	16.1	57.8*	14.5	-11.6	-17.0	-42.0	25.4	37.5*	-8.5
COc1cccc2sc(=NC(=O)CS(=O)(=O)c3ccc(F)cc3)n(C)c12	3.4	61.2*	-7.7	-3.9	15.3	8.0	52.9*	28.5*	14.2
COCCNC(=S)NCc1ccc2[nH]c3c(c2c1)CCCC3	-10.7	91.6*	-63.2	-101.2	-27.6	-10.7	12.3	25.6*	-8.5
COC(=O)[C@H](CC(C)C)N(Cc1cn(CC2CCCCC2)nn1)S(=O)(=O)c1ccccc1Br	.	.	.	.	3.2	13.0	.	.	.
CC(C)C(=O)Nc1nnc(CCc2nnc(NC(=O)C(C)C)s2)s1	9.6	-3.0	5.5	4.8	3.5	21.5	.	.	.
CCc1cc(C(=O)NC2CCCN(Cc3ccccc3F)C2)n(C)n1 (stereo not drawn)	10.6	65.4*	11.3	0.6	35.2	14.6	45.0	14.7	5.2
O=C(CN(CCc1ccccc1)S(=O)(=O)c1ccccc1)N1CCOCC1	.	.	.	.	5.9	2.5	.	.	.
CN1Cc2nnn(CC3CCCCC3)c2-c2ccccc2S1(=O)=O	.	.	.	.	-12.3	-4.1	.	.	.
CCN(CCCNC(=O)c1cc2c(-c3cccc(OC)c3)nn(C)c2s1)Cc1ccccc1	-30.4	58.5*	11.4	-4.4	-5.1	-10.7	16.4	6.7	-30.7
COc1ccc(CCN2CCC(CN3C(=S)NC[C@@H]3Cc3ccccc3)CC2)cc1OC	.	.	.	.	-4.9	4.9	.	.	.
CCOC(=O)C1=CN(Cc2ccco2)S(=O)(=O)N(CC)C1c1ccccc1 (stereo not drawn)	3.6	52.5	1.9	8.8	10.6	-6.2	12.2	3.4	-9.9
C[C@@H]1ON(C)[C@H]2C[C@H]3c4[nH]c5c(-c6ccc7c(c6)OCO7)cccc5c4CCN3C(=O)[C@@H]12	.	.	.	.	-9.4	-6.8	.	.	.
O=C(NCc1ccc(F)c(F)c1)C1CCC(CNS(=O)(=O)c2cccc3cccnc23)CC1 (stereo not drawn)	.	.	.	.	5.6	4.0	.	.	.
CC1(C)Cc2ccccc2C2=C(C(=O)N3CCCCCC3)C(=O)C(=O)N21	11.2	72.5*	-15.7	14.2	14.2	-33.1	11.8	11.0	-5.6
SMILES	LRH-1 inv ag	Gli-Sufu antag	NCOA1 inh	NCOA3 inh	COUP-TFII inh	SRC2 inh	Gli-Sufu confirm	SufuKO cytotox	Wnt3a cs
O=C(O)c1ccc(N2C(=O)C3C4c5ccccc5C(Br)(c5ccccc54)C3C2=O)cc1 (stereo not drawn)	-8.9	66.5*	-16.8	8.3	11.7	-54.1	17.4	10.5	6.3
COC(=O)[C@]12C[C@H](CC(=O)N3CCCC3)C(=O)N(CCc3ccc(OC)c(OC)c3)C1=C[C@H](C1CCCC1)O[C@@H]2C	.	.	.	.	1.5	21.7	.	.	.
COc1ccc2cc3cc(C(=O)N4CCN(C5CCCCC5)CC4)oc3nc2c1	-18.9	52.7	-6.9	8.3	.	.	25.6	35.6*	-23.4
Cc1ccccc1CN1[C@@H](C)[C@H](c2ccccc2)Oc2cccc(NCCc3ccccc3)c2S1(=O)=O	.	.	.	.	1.0	2.7	.	.	.
C#CCNC(=O)C[C@H]1C(=O)N(CCCOC)C2=CCCC[C@@]21C(=O)OCC	.	.	.	.	14.0	1.3	.	.	.
Cc1ccc(CN2CCC(CNS(=O)(=O)c3ccc(-c4ccc(=O)[nH]n4)s3)CC2)cc1	5.1	60.3*	1.4	1.6	2.7	-25.0	20.8	11.6	12.5
Cc1cccc(N2C(=O)/C(=C/c3cccnc3)SC2=S)c1	3.1	44.2	-15.9	13.5	-4.7	-0.4	.	.	.
COC(=O)c1c[nH]c2c1-c1cc(C(=O)OCc3ccccc3)n(S(=O)(=O)c3ccc(C)cc3)c1C(=O)C2=O	-1.3	55.1*	8.1	-8.2	-3.0	-10.5	76.4*	51.0*	100.3*
O=S(=O)(c1ccc2c(c1)C(=NO)c1cc(S(=O)(=O)N3CCCCC3)ccc1-2)N1CCCCC1	14.3	95.0*	-0.9	5.8	6.9	-22.3	93.3*	71.1*	104.4*
CC(C)N1Cc2nnn(Cc3ccccc3)c2-c2cc(F)ccc2S1(=O)=O	.	.	.	.	-18.2	30.9	.	.	.
COC(=O)CC#C[C@H](C)[C@@H](NS(C)(=O)=O)C1CCCCC1	.	.	.	.	6.1	4.7	.	.	.
O=C1c2ccccc2NC(c2cccc(F)c2)N1Cc1ccco1 (stereo not drawn)	4.2	64.6*	9.9	11.6	-10.4	6.6	20.3	14.8	-9.7
O=C1C(=O)N(CCCn2ccnc2)C(c2cccc(Br)c2)/C1=C(\O)c1ccc2c(c1)OCCO2 (stereo not drawn)	-18.1	50.7	-15.5	11.1	-18.9	-18.5	32.9	22.1	-16.6
O=C(Nc1cccnc1)c1cccc(S(=O)(=O)N2CCc3ccccc32)c1	16.3	2.4	4.5	-5.7	21.8	24.5	.	.	.
CCOC(=O)Cn1c2c(c(=N)c3c1CCC3)CCC2	-13.5	-4.5	1.9	-1.0	-1.8	12.1	.	.	.
